# Paper PMC7826789 (International Journal of Molecular Sciences, 2021)
# System: ICK
# Settings: Compound Concentration (nM):1000
# 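Note: KINOMEscan scanMAX binding as percent activity remaining versus control; lower means stronger binding.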
row,SMILES,Percent Control
1,COc1ccc2c(-c3ccnc(Nc4cccc(OC(F)(F)F)c4)n3)cnn2n1 [GW810372X],24%
2,CCS(=O)(=O)c1ccc(OC)c(Nc2ncc(-c3cccc(OC)c3)o2)c1 [GW580509X],100%
3,CC1=C(C(=O)Nc2ccc3[nH]ncc3c2)C(c2ccc3ccccc3c2)CC(=O)N1 (stereo not drawn) [GSK270822A],84%
4,COc1cccc(-c2c[nH]c3c(N/N=C/c4ccncc4)ncnc23)c1 [GW814408X],33%
5,Cl.O=C(Nc1ccc(Oc2ccc3[nH]c(NC(=O)c4ccco4)nc3c2)cc1)Nc1cc(C(F)(F)F)ccc1F [GW683134A],100%
6,COC(=O)Nc1nc2ccc(Oc3ccc(NC(=O)Nc4cc(C(F)(F)F)ccc4F)cc3)cc2s1.Cl [GW693917A],78%
7,COc1cc(N2CCN(C(C)C)CC2)ccc1Nc1nc(Nc2ccc(F)cc2C(=O)NC[C@@H](O)CO)c2cc[nH]c2n1 [GSK1392956A],100%
8,COc1cc2ncn(-c3cc(O[C@H](C)c4ccccc4Cl)c(C(N)=O)s3)c2cc1OC [GSK237701A],91%
9,Cl.c1ccc(Cc2nc3ccc(Nc4ncnc5ccccc45)cc3[nH]2)cc1 [GR269666A],100%
10,COc1cc(C)c(N(C)C(=O)CN(C)C)cc1Nc1nc(Nc2cccc(F)c2C(N)=O)c2cc[nH]c2n1 [GSK2219385],89%
11,NS(=O)(=O)c1ccc(N/N=C2\C(=O)Nc3ccc(C(=O)NCCc4c[nH]cn4)cc32)cc1 [GW300660X],22%
12,CCS(=O)(=O)c1ccc(OC)c(Nc2ncc(-c3cccc(F)c3)o2)c1 [GW621970X],100%
13,CN(C)CCNC(=O)Nc1ccc(N(C)c2ccnc(Nc3ccc(CS(C)(=O)=O)cc3)n2)cc1.Cl [GW830900A],70%
14,COc1cc(/C=N/Nc2ncnc3[nH]ncc23)ccc1O [GW578748X],75%
15,COc1ccc2cc(-c3c(-c4ccncc4)nc(-c4ccc(S(C)(=O)=O)cc4C)n3C)ccc2c1 [SB-633825],69%
16,COc1ccc(COc2ccc(Cc3cnc(N)nc3N)cc2OC)cc1 [GW632580X],99%
17,COc1cccc(-n2ncc3c(N/N=C/c4ccncc4)ncnc32)c1 [GW784752X],64%

row,SMILES,Percent Control
1,CN(C)c1cc2c(Nc3ccc4c(cnn4Cc4ccccc4)c3)ncnc2cn1 [GW282974X],90%
2,Cc1cc(O)cc(C)c1/C=C/c1cncc(C(N)=O)c1 [GW435821X],100%
3,NS(=O)(=O)c1ccc(N/N=C2\C(=O)Nc3ccc(-c4cnco4)cc32)cc1 [GW276655],8.8%
4,O=C(Nc1n[nH]c2nc(-c3ccc(O)cc3)c(Br)cc12)C1CC1 [SB-725317],1%
5,NS(=O)(=O)c1ccc(Nc2ncc(-c3ccccc3)o2)cc1 [GW572399X],89%
6,Cl.O=C(O[C@H]1CN[C@H](C#Cc2cc3ncnc(Nc4ccc5c(cnn5Cc5ccccc5)c4)c3s2)C1)N1CCOCC1 [GSK200398A],96%
7,COc1ccccc1-c1cc(/C=C2\C(=O)Nc3ncc(Br)cc32)cc(Br)c1O [GW442130X],81%
8,CC1=C(C(=O)Nc2ccc3[nH]ncc3c2)C(c2ccc(Cl)c(Cl)c2)CC(=O)N1 (stereo not drawn) [GSK299115A],83%
9,COc1cc2ncnc(Nc3ccc4c(cnn4Cc4ccccc4)c3)c2cc1OC.Cl [GW282449A],100%
10,O=C1Nc2ccc(C(=O)c3ccco3)cc2C1=Cc1cc(Cl)c(O)c(Cl)c1 [GW406108X],68%
11,CC(C)COC(=O)c1ccc2c(c1)/C(=C/Nc1ccc(S(N)(=O)=O)cc1)C(=O)N2 [GW416981X],44%
12,Cl.O=S1CCN(Cc2ccc(-c3ccc4ncnc(Nc5ccc(OCc6ccccc6)c(F)c5)c4c3)o2)CC1 [GW576924A],100%
13,CCn1c(-c2nonc2N)nc2c(C#CC(C)(C)O)nc(OCCNC)cc21.Cl [GSK949675],100%
14,COc1cc(C=NNc2ncnc3c2cnn3-c2ccccc2)ccc1O [GW513184X],91%
15,Cl.O=C(Nc1ccc(Oc2ccc3[nH]c(NC(=O)c4ccccc4)nc3c2)cc1)Nc1cc(C(F)(F)F)ccc1F [GW709042A],100%
16,Nc1ncnc2occ(-c3ccc(NC(=O)Nc4cc(C(F)(F)F)ccc4F)cc3)c12 [GW770249X],100%
